This is an account of results in PubChem BioAssay (NCATS).

SMILES strings stand for the structures. Inconclusive results are not listed. Entries that show only a call come without a potency. Active and inactive are the calls of the source. Calls come from the whole dose curve; as a rule, active = well fitted inhibition curve with a large enough effect; inconclusive = small, poorly fitted or top-dose-only effect; inactive = flat fitted curve, though single readings scatter.

Chain of Voltage-gated inwardly rectifying potassium channel KCNH2 (Homo sapiens) (Q12809 whole entry, looked up): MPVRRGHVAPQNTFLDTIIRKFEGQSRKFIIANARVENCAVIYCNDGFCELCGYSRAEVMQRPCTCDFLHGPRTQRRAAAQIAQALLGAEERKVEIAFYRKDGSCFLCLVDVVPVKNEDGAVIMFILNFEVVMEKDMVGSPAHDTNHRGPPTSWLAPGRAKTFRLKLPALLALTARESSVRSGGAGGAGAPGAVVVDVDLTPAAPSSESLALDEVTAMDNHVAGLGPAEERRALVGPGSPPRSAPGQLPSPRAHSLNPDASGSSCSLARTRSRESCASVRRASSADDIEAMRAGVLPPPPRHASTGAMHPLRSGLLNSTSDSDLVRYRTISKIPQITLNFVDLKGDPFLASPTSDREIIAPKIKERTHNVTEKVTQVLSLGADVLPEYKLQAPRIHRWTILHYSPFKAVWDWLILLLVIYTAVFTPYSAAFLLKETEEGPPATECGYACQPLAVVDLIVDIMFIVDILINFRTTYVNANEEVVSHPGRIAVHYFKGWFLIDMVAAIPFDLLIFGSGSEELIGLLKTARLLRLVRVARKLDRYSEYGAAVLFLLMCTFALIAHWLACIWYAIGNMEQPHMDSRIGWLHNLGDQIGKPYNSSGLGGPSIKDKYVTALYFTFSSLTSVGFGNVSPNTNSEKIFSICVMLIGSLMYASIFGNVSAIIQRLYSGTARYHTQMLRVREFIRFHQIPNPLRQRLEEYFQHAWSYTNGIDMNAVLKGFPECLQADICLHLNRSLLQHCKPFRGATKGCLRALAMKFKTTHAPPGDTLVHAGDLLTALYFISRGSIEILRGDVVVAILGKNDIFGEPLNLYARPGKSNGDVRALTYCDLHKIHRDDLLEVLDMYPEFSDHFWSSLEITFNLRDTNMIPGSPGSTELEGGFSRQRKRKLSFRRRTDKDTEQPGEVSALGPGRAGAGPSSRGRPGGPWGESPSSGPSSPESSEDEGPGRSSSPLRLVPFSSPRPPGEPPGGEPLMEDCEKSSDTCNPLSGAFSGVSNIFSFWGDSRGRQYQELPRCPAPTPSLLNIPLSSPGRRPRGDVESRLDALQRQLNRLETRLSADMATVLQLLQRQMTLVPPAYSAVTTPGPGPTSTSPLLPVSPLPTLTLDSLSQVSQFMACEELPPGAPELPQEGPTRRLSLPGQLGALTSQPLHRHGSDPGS

The target in this assay is Voltage-gated inwardly rectifying potassium channel KCNH2 (Homo sapiens) (UniProt Q12809). The assay is described as follows: qHTS Assay for Small Molecule Inhibitors of the Human hERG Channel Activity (AID 588834).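 Note: top concentration of the series differs between compounds; lower thallium flux fluorescence means stronger hERG block; nearly all actives have a fitted effect of over 50% in size.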 Conditions: U2OS BacMam hERG, FluxOR thallium flux fluorescence; series mostly up to 46.1 µM. An outline of the steps:
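U2OS cells transduced with hERG via BacMam (MOI ~100), plated 2000/well, loaded with FluxOR thallium dye, compound ~10 min, then stimulation buffer; fluorescence decrease read kinetically; AC50 from Hill fits.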
Background: In qHTS, concentration-response curves come from the screen itself.
Take `Cc1c(Nc2ncccc2C(=O)O)cccc1C(F)(F)F`: the Potency result is “inactive”.
As for `CN(C)c1nc2c(Br)c(Br)c(Br)c(Br)c2[nH]1`, the Potency entry was “inactive”.
As to `Clc1ccccc1-c1nc(-c2ccncc2)no1`, the Potency entry is “inactive”.
Take `c1ccc2sc(SN3CCOCC3)nc2c1`: the Potency entry is “inactive”.
